The panel holds about 83,000 compounds, 20% with a hit somewhere; the sample as a whole holds those more often.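 Plates (96-well) were seeded with cells, treated with compound at one concentration, and incubated for 48 hours before percent growth was determined.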 Values without a mark were called inactive. Active and inactive are the calls of the source. How the source made its calls: active means growth percent below 10; inactive means the rest.

The subject of this test is MDA-MB-468 breast. Kind of test: NCI-60 one-dose screen, 48 h (100 = growth as untreated, 0 = no growth, -100 = all killed). The settings on record: 10 µM unless noted.
With `COC(=O)c1ccc(C(=Nc2ccc(N(C)C(=O)CN3CCN(C)CC3)cc2)c2c(O)[nH]c3ccc(C(=O)OC)cc23)cc1`, the growth is 62.5%.
Then `C#CCOc1ccc(/C=N/Nc2nc(-c3cc(Cl)ccc3Cl)cs2)cc1`, with 25.9%.
Then `COc1cc2nc(-c3ccc(C(F)(F)F)cc3)cc(OCCN3CCCCC3)c2cc1OC`, with 93.6%; and `N#CCNc1ccccc1N`, with 108%.
Then `O=c1c2cc(Cl)ccc2oc2ccc(OCCCCCN3CCCCCC3)cc12`, with 74.1%; and `CC[C@@H]1O[C@H](O[C@@H](c2cnc[nH]2)[C@H](NC(=O)c2nc([C@H](CC(N)=O)NC[C@@H](N)C(N)=O)nc(N)c2C)C(=O)N[C@H](C)[C@H](O)[C@H](C)C(=O)N[C@@H](C(=O)NCCc2nc(-c3nc(C(=O)NCCCCN=C(N)N)cs3)cs2)[C@@H](C)O)[C@H](O[C@@H]2O[C@H](CO)[C@H](O)[C@H](OC(N)=O)[C@@H]2O)[C@H](C)[C@@H]1C`, with 57%.
`CC(=NNc1ncnc2ccccc12)c1ccc(S(C)(=O)=O)cc1`: the growth is 103%.
Then `Cc1ccc(S(=O)(=O)NCCNc2nccc(-c3c(-c4ccc(O)cc4)nc4sccn34)n2)cc1`, with 85.3%.
The same measure for `Cc1ccc(C2CC(c3ccc(Nc4nc(NCCO)nc(Nc5ccc(Cl)cc5)n4)cc3)=NN2c2cc(Cl)cc(Cl)c2)cc1` (stereo not given): 102%.
`O=C(Nc1nc2ccc([N+](=O)[O-])cc2s1)Nc1ccccc1Cl`: the growth is 58.5%.
Then `COc1nc2ccccc2cc1/C=C1/C=C(c2ccccc2)NC1=O`, with 29%; and `c1ccc2c(NCCCn3ccnc3)c3oc4ccccc4c3nc2c1`, with -8.65% (active); and `CCN(CC)c1ccc2nc3ccc(N=Nc4ccc(O)cc4)cc3[n+](-c3ccccc3)c2c1`, with -60.7% (active).
Regarding `COc1ccc(CNc2c3ccccc3nc3ccccc23)cc1F`, the growth was -18.7% (active).
The same measure for `c1ccc(Nc2ccc(Nc3nc(-c4ccccc4)nc4ccccc34)cc2)cc1`: 82.3%.
For the compound `COC[C@@H](C)n1c(C2CCOCC2)nc2c1C1C=C(OC)C(c3c(C)noc3C)=CC1N=C2` (stereo not given in full), the growth was 32.4%.
Consider `Cc1c(NC(=O)OC[C@@H]2COCCN2)cn2ncnc(Nc3ccc4c(cnn4Cc4cccc(F)c4)c3)c12`, for which the growth is -53.7% (active).
With `O=C(c1ccccc1)N1N=C(c2ccc(-n3ccc(C(F)(F)F)n3)c(F)c2)CC1c1ccc[nH]1` (stereo not given), the growth was 108%.
Then `COc1ccc2c(N)ncc(C#Cc3cc(C(=O)Nc4ccc(CN5CCN(C)CC5)c(C(F)(F)F)c4)cnc3C)c2c1`, with 46.7%; and `CCOC(=O)C(=Cc1ccc(C#N)cc1)C(=O)OCC`, with 15.6%; and `Oc1ccccc1/C=N\NC(=S)Nc1ccc(F)cc1`, with 2.61% (active).
For `CCCN1CCN(c2ccc3nc(-c4ccc5nc(-c6ccc(C(F)(F)F)cc6)[nH]c5c4)[nH]c3c2)CC1`, the growth is -63.6% (active).
Then `N[C@H]1CCC[C@@H]1NCCCCN1C(=O)c2cccc3cc([N+](=O)[O-])cc(c23)C1=O`, with 38.8%; and `Cc1nc2scc(-c3ccccc3)n2c(=O)c1CCO`, with 101%.
Regarding `O=[N+]([O-])CC(c1ccccc1F)c1c[nH]c2ccccc12` (stereo not given), the growth is 44%.
Then `CCCCCCCC/C=C\CCCCCCCCOc1ccccc1CCOP(=O)(O)OCC[N+](C)(C)C`, with 61.9%; and `CN(C)CCCOc1cccc(NC2=C(Cl)C(=O)C(Nc3cccc(OCCCN(C)C)c3)=C(Cl)C2=O)c1`, with -57.3% (active).
For `COc1cnc2c(c1)C(=O)c1c-2n(CCCN2CCCC2)c(=O)c2cc([N+](=O)[O-])ccc12`, the growth is -41.1% (active).
The same measure for `COC(=O)C1(C)COP(=O)(Nc2ccc(OC)cc2)OC1` (stereo not given): 106%; for `CCN(CC)c1ccc(C(=N)c2ccc(N(C)C)cc2)cc1`: 5.37% (active); for `CC12CCC3C(CCC4CC(O)CCC43C)C1C/C(=C/O)C(=O)O2` (stereo not given): 108%.
As to `CC(C)C(NC(=O)CN)C(=O)O` (stereo not given), the growth was 104%.
With `O=C1OC(c2ccc(-c3ccccc3)cc2)=C/C1=C/C=C/c1ccccc1`, the growth is 99.7%.
Then `Cc1cc(Nc2nc(C(=O)Nc3ccccc3)nc3ccccc23)n[nH]1`, with 68.9%; and `Cc1ccc(-c2nc(/C=N/Nc3cc(C)nc4ccc(Br)cc34)c(C)o2)cc1`, with -89% (active).
Then `CCOC(=O)C12CCCC1=CC(=O)CC2` (stereo not given), with 110%.
Consider `CCCCn1c(C)nc2ccc(Nc3nc(N4CCN(C)CC4)nc4nc[nH]c34)cc21`, for which the growth was 82.2%.
Regarding `COc1cc(-n2nc(C(=O)Nc3ccc(C(=O)O)cc3)nc2-c2ccccc2)cc(OC)c1OC`, the growth was 0.458% (active).
The same measure for `C/C=C(/C)C(=O)OC1C=C(CO)C(=O)C(OC(=O)C2(C)OC2C)C1C(C)C` (stereo not given): -66.8% (active); for `COc1ccc(Sc2[nH]c(C=O)c3ccccc23)cc1`: 9.32% (active).

The record behind these values is PubChem BioAssay (NCI).
